The campaign covered roughly 5,500 compounds. About 2,000 (36%) were called active. Roughly 18% stayed inconclusive and do not appear here. No stated cut-off is given here; in the data, active means normalized growth mostly below about 0.91 (no sharp cut-off); inconclusive means no clear call, values can overlap the other calls; inactive means mostly above about 0.92. Some of the results follow.
Test: chemical genetic growth profiling, strain panel (AID 1159580);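 further: tested at 20 µM; growth read once vehicle control cultures reached saturation at 30 °C; 1 = growth at the plate median or of vehicle wells; lower values mean less growth of the strain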
Settings: S. cerevisiae deletion strains, growth OD
[1] = locus YAR019C, strain CDC15, active compounds read low
[2] = locus YBL105C, strain PKC1, active compounds read low
[3] = locus YBR135W, strain CKS1, active compounds read low
[4] = locus YBR136W, strain MEC1, active compounds read low
[5] = locus YBR160W, strain CDC28, active compounds read low
[6] = locus YDL017W, strain CDC7, active compounds read low
[7] = locus YDL028C, strain MPS1, active compounds read low
[8] = locus YDL101C, strain DUN1, active compounds read low
[9] = locus YDL108W, strain KIN28, active compounds read low
[10] = locus YDL132W, strain cdc53, active compounds read low
[11] = locus YDL214C, strain PRR2, active compounds read low
[12] = locus YDR052C, strain DBF4, active compounds read low
[13] = locus YDR054C, strain cdc34, active compounds read low
[14] = locus YDR226W, strain ADK1, active compounds read low
[15] = locus YDR477W, strain SNF1, active compounds read low
[16] = locus YER123W, strain YCK3, active compounds read low
[17] = locus YER133W, strain GLC7, active compounds read low
[18] = locus YFL009W, strain cdc4, active compounds read low
[19] = locus YFL029C, strain CAK1, active compounds read low
[20] = locus YFR003C, strain YPI1, active compounds read low
[21] = locus YFR019W, strain FAB1, active compounds read low
[22] = locus YFR028C, strain CDC14, active compounds read low
[23] = locus YGR040W, strain KSS1, active compounds read low
[24] = locus YGR052W, strain FMP48, active compounds read low
[25] = locus YGR092W, strain DBF2, active compounds read low
[26] = locus YHR030C, strain SLT2, active compounds read low
[27] = locus YHR079C, strain IRE1, active compounds read low
[28] = locus YHR082C, strain KSP1, active compounds read low
[29] = locus YHR205W, strain SCH9, active compounds read low
[30] = locus YIL147C, strain SLN1, active compounds read low
[31] = locus YJL095W, strain BCK1, active compounds read low
[32] = locus YJL128C, strain PBS2, active compounds read low
[33] = locus YJL157C, strain FAR1, active compounds read low
[34] = locus YJR016C, strain ILV3, active compounds read low
[35] = locus YJR066W, strain TOR1 (second series), active compounds read low
[36] = locus YJR066W, strain TOR1, active compounds read low
[37] = locus YKL048C, strain ELM1, active compounds read low
[38] = locus YKL067W, strain YNK1, active compounds read low
[39] = locus YKL101W, strain HSL1, active compounds read low
[40] = locus YKL193C, strain SDS22, active compounds read low
[41] = locus YKL203C, strain TOR2, active compounds read low
[42] = locus YLR113W, strain HOG1, active compounds read low
[43] = locus YLR133W, strain CKI1, active compounds read low
[44] = locus YLR403W, strain SFP1, active compounds read low
[45] = locus YML070W, strain DAK1, active compounds read low
[46] = locus YMR001C, strain CDC5, active compounds read low
[47] = locus YMR205C, strain PFK2 (second series), active compounds read low
[48] = locus YMR277W, strain FCP1, active compounds read low
[49] = locus YNL006W, strain LST8, active compounds read low
[50] = locus YNL020C, strain ARK1, active compounds read low
[51] = locus YNL161W, strain CBK1, active compounds read low
[52] = locus YNL183C, strain NPR1, active compounds read low
[53] = locus YNL207W, strain RIO2, active compounds read low
[54] = locus YNL222W, strain SSU72, active compounds read low
[55] = locus YNL307C, strain MCK1 (second series), active compounds read low
[56] = locus YOL078W, strain AVO1, active compounds read low
[57] = locus YOL136C, strain PFK27, active compounds read low
[58] = locus YOR061W, strain CKA2, active compounds read low
[59] = locus YOR119C, strain RIO1, active compounds read low
[60] = locus YOR231W, strain MKK1, active compounds read low
[61] = locus YOR329C, strain SCD5, active compounds read low
[62] = locus YPL031C, strain PHO85, active compounds read low
[63] = locus YPL153C, strain RAD53, active compounds read low
[64] = locus YPL204W, strain HRR25, active compounds read low
[65] = locus YPL209C, strain IPL1, active compounds read low
[66] = locus YPL256C, strain CLN2, active compounds read low
[67] = locus YPR025C, strain CCL1, active compounds read low
[68] = locus YPR106W, strain ISR1, active compounds read low
[69] = locus YPR111W, strain DBF20, active compounds read low
[70] = strain NNK1, active compounds read low
[71] = strain TSCII, active compounds read low
[72] = locus YAL013W, strain DEP1, active compounds read low
[73] = locus YGR078C, strain PAC10, active compounds read low
[74] = locus YJR075W, strain HOC1, active compounds read low
[75] = locus YMR263W, strain SAP30, active compounds read low
[76] = locus YPL055C, strain LGE1, active compounds read low
[77] = locus YBR229C, strain ROT2, active compounds read low
[78] = locus YDR150W, strain NUM1, active compounds read low
[79] = locus YEL061C, strain CIN8, active compounds read low
[80] = locus YHR087W, strain rtc3, active compounds read low
[81] = locus YJR043C, strain POL32, active compounds read low
[82] = locus YLR039C, strain RIC1, active compounds read low
[83] = locus YLR058C, strain SHM2 (second series), active compounds read low
[84] = locus YLR085C, strain ARP6, active compounds read low
[85] = locus YLR262C, strain YPT6, active compounds read low
[86] = locus YML094W, strain GIM5, active compounds read low
[87] = locus YMR219W, strain ESC1, active compounds read low
[88] = locus YNL153C, strain GIM3, active compounds read low
[89] = locus YNL298W, strain CLA4 (second series), active compounds read low
[90] = locus YNL322C, strain KRE1, active compounds read low
[91] = locus YNR030W, strain Alg12, active compounds read low
[92] = locus YPL241C, strain CIN2, active compounds read low
[93] = locus YPR135W, strain CTF4, active compounds read low

Measured: normalized growth

O=C(NCc1ccco1)c1csc(C2COc3ccccc3O2)n1 (centres undefined)
active: [12] 0.909 | [13] 0.875 | [21] 0.711 | [25] 0.154 | [26] 0.623 | [35] 0.343 | [42] 0.811 | [55] 0.585 | [57] 0.66 | [58] 0.586 | [66] 0.754
inactive: [1] 0.916 | [2] 0.917 | [3] 0.918 | [4] 0.925 | [5] 0.914 | [6] 0.925 | [7] 0.919 | [8] 0.964 | [9] 0.937 | [10] 0.897 | [11] 0.854 | [14] 0.923 | [15] 0.773 | [16] 0.663 | [17] 0.902 | [18] 0.913 | [19] 0.915 | [20] 0.931 | [22] 0.936 | [23] 0.868 | [24] 0.802 | [27] 0.712 | [28] 0.896 | [29] 0.894 | [30] 0.922 | [31] 0.689 | [32] 0.98 | [33] 0.797 | [34] 0.904 | [36] 0.745 | [37] 0.906 | [38] 0.841 | [39] 0.873 | [40] 0.932 | [41] 0.851 | [43] 0.845 | [44] 0.839 | [45] 0.689 | [46] 0.919 | [47] 0.893 | [48] 0.915 | [49] 0.926 | [50] 0.843 | [51] 0.921 | [52] 0.737 | [53] 0.915 | [54] 0.917 | [56] 0.928 | [59] 0.894 | [60] 0.746 | [61] 0.909 | [62] 0.85 | [63] 0.773 | [64] 0.796 | [65] 0.923 | [67] 0.916 | [68] 0.956 | [69] 0.947 | [70] 0.944 | [71] 0.92

c1ccc2c(c1)OCC(C1=NCCN1)O2 (centres undefined)
inactive: [72] 1.02 | locus YAL040C, strain CLN3, active compounds read low 1 | locus YCL061C, strain MRC1 (second series), active compounds read low 1 | locus YDR363W, strain ESC2, active compounds read low 1.03 | locus YER002W, strain NOP16, active compounds read low 0.987 | [73] 1.01 | locus YGR229C, strain SMI1, active compounds read low 1.02 | [74] 1 | [75] 1.02 | locus YMR307W, strain GAS1, active compounds read low 0.996 | locus YNL175C, strain NOP13, active compounds read low 1.02 | locus YNL197C, strain WHI3, active compounds read low 1.01 | locus YNL224C, strain SQS1, active compounds read low 1.01 | locus YOR083W, strain WHI5 (second series), active compounds read low 0.996 | [76] 1.01

C/C(=N/NC1=NCCN1)c1ccc(F)cc1
inactive: [72] 1.01 | [77] 0.993 | locus YCL061C, strain MRC1, active compounds read low 0.997 | [8] 0.979 | [78] 0.907 | [79] 1.01 | [73] 0.995 | [26] 1.01 | [80] 0.987 | [81] 1 | [74] 0.992 | locus YKL190W, strain CNB1, active compounds read low 1.01 | [82] 1.04 | [83] 1.01 | [84] 0.996 | [85] 0.997 | [86] 0.996 | [87] 1 | [75] 0.998 | [88] 0.987 | [89] 1.02 | [90] 1 | [91] 1.01 | [76] 1.01 | [92] 1.03 | [93] 1.02

N/C(=N/OC(=O)c1ccc(Cl)cc1)c1ccc(F)cc1F
inactive: [1] 0.896 | [2] 0.917 | [3] 0.9 | [4] 0.921 | [5] 0.903 | [6] 0.923 | [7] 0.916 | [8] 0.94 | [9] 0.914 | [12] 0.913 | [14] 0.899 | [19] 0.889 | [20] 0.919 | [22] 0.916 | [30] 0.91 | [32] 0.977 | [37] 0.821 | [46] 0.891 | [54] 0.913 | [58] 0.731 | [65] 0.902 | [67] 0.898 | [68] 0.947 | [69] 0.936 | [70] 0.917
active: [10] 0.879 | [11] 0.559 | [13] 0.871 | [15] 0.491 | [16] 0.482 | [17] 0.446 | [18] 0.872 | [21] 0.541 | [23] 0.505 | [24] 0.487 | [25] 0.305 | [26] 0.139 | [27] 0.244 | [28] 0.465 | [29] 0.21 | [31] 0.243 | [33] 0.543 | [34] 0.892 | [35] 0.239 | [36] 0.309 | [38] 0.631 | [39] 0.593 | [40] 0.887 | [41] 0.384 | [42] 0.348 | [43] 0.659 | [44] 0.419 | [45] 0.556 | [47] 0.684 | [48] 0.881 | [49] 0.896 | [50] 0.579 | [51] 0.894 | [52] 0.37 | [53] 0.854 | [55] 0.38 | [56] 0.879 | [57] 0.542 | [59] 0.463 | [60] 0.276 | [61] 0.899 | [62] 0.395 | [63] 0.398 | [64] 0.425 | [66] 0.368 | [71] 0.878

C/C(=N/OC(=O)c1ccc(Cl)cc1)c1ccc(F)cc1
active: [79] 0.889 | [26] 0.448 | [81] 0.914 | [74] 0.847 | [82] 0.515 | [84] 0.598 | [85] 0.462 | [86] 0.809 | [88] 0.908 | [91] 0.879 | locus YOL006C, strain TOP1, active compounds read low 0.467 | [76] 0.811 | [92] 0.829
inactive: [72] 0.946 | [77] 0.96 | [8] 0.952 | [78] 0.913 | [73] 0.961 | [80] 0.953 | [83] 0.982 | [87] 0.957 | [75] 0.939 | locus YNL128W, strain TEP1, active compounds read low 0.943 | [89] 0.85 | [90] 0.975 | [93] 0.763

— PubChem BioAssay AID1159580 (chemical genetic matrix, 2015)
